Reference: PubChem BioAssay (Tox21)
Results filed as inconclusive are left out. Calls of active or inactive are those of the source. Unless noted, the call rests on the fitted dose curve.

How the values were obtained:
[1] = Nuclear factor erythroid 2-related factor 2/antioxidant responsive element (Nrf2/ARE) small molecule agonists: qHTS cell viability counter screen in human keratinocytes (AID 1919968; active means well fitted curve in the direction sought with a large enough effect in the repeat runs; an effect the other way counts as inactive or inconclusive; further: nearly all actives have a fitted effect of over 55% in size)
In short: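 HaCaT ARE reporter line, 1,500 cells/well; 5 h settle, 37 C/5% CO2; cpd in DMSO pinned; 23 h exposure; CellTiter-Fluor, 1 h; fluorescence.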

[2] = Nuclear factor erythroid 2-related factor 2/antioxidant responsive element (Nrf2/ARE) small molecule agonists: luciferase reporter gene qHTS assay in human keratinocytes (AID 1919969); further: nearly all actives have a fitted effect of over 35% in size; further: potency means the concentration at half of the fitted maximal effect
[3] = target: Gonadotropin-releasing hormone receptor (Homo sapiens) (UniProt P30968); assay: Human gonadotropin-releasing hormone receptor (GnRHR) small molecule agonists, calcium flux assay in GnRHR-HEK293 cells (AID 1920063); further: nearly all actives have a fitted effect of over 35% in size
Sequence of Gonadotropin-releasing hormone receptor (Homo sapiens) (P30968 whole entry, looked up): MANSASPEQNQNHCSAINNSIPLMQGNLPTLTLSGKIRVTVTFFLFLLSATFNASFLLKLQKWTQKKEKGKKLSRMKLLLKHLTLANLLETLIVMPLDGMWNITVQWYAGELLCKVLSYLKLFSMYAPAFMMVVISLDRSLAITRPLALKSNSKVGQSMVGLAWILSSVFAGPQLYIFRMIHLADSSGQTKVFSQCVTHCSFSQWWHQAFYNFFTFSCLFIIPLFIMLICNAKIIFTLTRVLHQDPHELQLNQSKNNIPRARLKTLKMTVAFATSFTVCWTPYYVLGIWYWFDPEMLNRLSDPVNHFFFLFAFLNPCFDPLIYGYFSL
In short: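 GnRHR-HEK293, 1500 cells/well, 18 h 37 C/5% CO2; Ca dye 1 h 37 C; cpd pinned (DMSO), agonist mode; kinetic FL 480/540, 3 min, 1 s reads; 15 conc, n=3.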

[4] = target: KiSS-1 receptor (Homo sapiens) (UniProt Q969F8); assay: Human kisspeptin (KISS1R) small molecule agonists, calcium flux assay in KISS1R-HEK293 cells (AID 1920064; active means well fitted curve in the direction sought with a large enough effect in the repeat runs; an effect the other way counts as inactive or inconclusive)
Sequence of KiSS-1 receptor (Homo sapiens) (Q969F8 whole entry, looked up): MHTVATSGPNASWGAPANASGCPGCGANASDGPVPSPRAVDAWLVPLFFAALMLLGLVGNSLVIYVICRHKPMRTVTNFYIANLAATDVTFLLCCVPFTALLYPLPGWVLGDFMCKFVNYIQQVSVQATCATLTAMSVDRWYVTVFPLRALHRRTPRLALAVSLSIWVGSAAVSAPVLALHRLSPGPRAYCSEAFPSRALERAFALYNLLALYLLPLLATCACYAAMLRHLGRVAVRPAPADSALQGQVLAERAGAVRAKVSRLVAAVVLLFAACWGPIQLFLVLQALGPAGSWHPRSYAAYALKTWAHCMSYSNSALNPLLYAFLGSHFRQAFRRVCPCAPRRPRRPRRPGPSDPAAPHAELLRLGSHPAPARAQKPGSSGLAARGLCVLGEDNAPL
In short: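 Stable human KISS1R HEK293 line; 18 h plating, 37 C/5% CO2; calcium dye 1 h 37 C; compound pin transfer; kinetic fluorescence Ex/Em 480/540, 3 min.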

[5] = G protein-coupled receptor (GPCR) small molecule agonists, calcium flux assay: HEK293 wild type cell line counter screen (AID 1920065)
In short: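 Kinetic fluorescence at Ex/Em 480/540, recorded every second over 3 min, served as the read-out after compound addition. Each compound was tested at 15 concentrations in triplicate on cells pre-loaded with calcium dye for 1 h.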

[6] = p53 small molecule agonists, cell-based qHTS assay with human liver microsomes (AID 1963577);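 further: p53 response element beta-lactamase reporter cells with liver microsomes plus NADPH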
In short: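 HLM-supplemented p53RE-bla reporter assay: 16 h compound exposure at 37 C, microsomes and NADPH each 0.5 mg/mL final, read by fluorescence intensity.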

[7] = p53 small molecule agonists, cell-based qHTS assay with rat liver microsomes (AID 1963578)
In short: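 Quantitative HTS of the Tox21 10K library: p53RE-bla cells, rat liver microsomes plus NADPH at 0.5 mg/mL final each, 16 h at 37 C, beta-lactamase fluorescence detection.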

[8] = p53 small molecule agonists, cell-based qHTS assay with human liver microsomes: qHTS cell viability counter screen (AID 1963579); further: nearly all actives have a fitted effect of over 45% in size
In short: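 Viability of p53RE-bla cells is measured as CellTiter-Glo luminescence following a 16 h, 37 C incubation with compound, liver microsomes from human donors and NADPH.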

[9] = p53 small molecule agonists, cell-based qHTS assay with rat liver microsomes: qHTS cell viability counter screen (AID 1963580); further: nearly all actives have a fitted effect of over 45% in size
In short: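 p53RE-bla HCT-116 cells (4,000/well) rested 5 h at 37 C, then given Tox21 compounds in DMSO with rat liver microsomes (0.5 mg/mL final) plus NADPH (0.5 mg/mL final) for 16 h at 37 C. Viability read by CellTiter-Glo luminescence after 30 min at room temperature.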

[10] = p53 small molecule agonists, cell-based qHTS assay: qHTS cell viability counter screen (AID 1963581); further: nearly all actives have a fitted effect of over 45% in size
In short: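 HCT-116 p53RE-bla cells, 4,000/well, plated 5 h before compound pin transfer; 16 h at 37 C; bla substrate 2 h RT; then CellTiter-Glo, 30 min RT, luminescence.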

[11] = p53 small molecule agonists, cell-based qHTS assay (AID 1963582; active means well fitted activation curve with a large enough effect in the signal ratio in the repeat runs, not every such curve was filed as active; the % refers to the signal ratio)
In short: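 Reporter line: p53RE-bla. Pre-incubation 5 h, 37 C, 5% CO2; compound (DMSO, pin tool) 16 h, 37 C; B/G FRET substrate 2 h RT; fluorescence intensity read.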

[12] = target: 5-hydroxytryptamine receptor 2A (Homo sapiens) (UniProt P28223); assay: 5-hydroxytryptamine receptor 2A (HTR2A) small molecule antagonists, cell-based qHTS assay (AID 1963586); further: nearly all actives have a fitted effect of over 45% in size; further: potency means the concentration at half of the fitted maximal effect
Sequence of 5-hydroxytryptamine receptor 2A (Homo sapiens) (P28223 whole entry, looked up): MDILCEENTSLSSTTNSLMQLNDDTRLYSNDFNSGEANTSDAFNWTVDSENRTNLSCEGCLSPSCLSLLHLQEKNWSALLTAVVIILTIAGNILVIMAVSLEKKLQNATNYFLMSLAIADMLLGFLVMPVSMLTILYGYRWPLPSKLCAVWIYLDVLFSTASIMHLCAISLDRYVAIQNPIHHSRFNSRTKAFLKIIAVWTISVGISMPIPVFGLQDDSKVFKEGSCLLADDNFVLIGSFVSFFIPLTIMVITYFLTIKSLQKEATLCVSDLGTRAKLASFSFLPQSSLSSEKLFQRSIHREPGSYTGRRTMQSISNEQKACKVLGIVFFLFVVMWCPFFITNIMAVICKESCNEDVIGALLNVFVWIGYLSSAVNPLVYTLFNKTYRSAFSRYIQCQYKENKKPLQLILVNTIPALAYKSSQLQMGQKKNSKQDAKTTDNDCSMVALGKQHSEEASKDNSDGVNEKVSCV
In short: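 Antagonist-mode intracellular calcium assay: DOI (4 nM) added after 5 min compound pre-incubation at room temperature to dye-loaded HTR2A-CHO cells. Fluorescence followed for 3 min, sampled every second.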

[13] = target: 5-hydroxytryptamine receptor 2A (Homo sapiens) (UniProt P28223); assay: 5-hydroxytryptamine receptor 2A (HTR2A) small molecule agonists, cell-based qHTS assay (AID 1963587); further: nearly all actives have a fitted effect of over 30% in size
In short: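 HTR2A-CHO cells, plated 18 h at 37 C/5% CO2, dye-loaded 1 h at 37 C; compounds in DMSO added by pin tool (agonist mode). Intracellular calcium flux read as kinetic fluorescence on FDSS over 2 min at 1 s intervals.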

[14] = target: Muscarinic acetylcholine receptor M1 (Homo sapiens) (UniProt P11229); assay: Cholinergic receptor muscarinic 1 (CHRM1) small molecule antagonists, cell-based qHTS assay (AID 1963588); further: nearly all actives have a fitted effect of over 40% in size
Sequence of Muscarinic acetylcholine receptor M1 (Homo sapiens) (P11229 whole entry, looked up): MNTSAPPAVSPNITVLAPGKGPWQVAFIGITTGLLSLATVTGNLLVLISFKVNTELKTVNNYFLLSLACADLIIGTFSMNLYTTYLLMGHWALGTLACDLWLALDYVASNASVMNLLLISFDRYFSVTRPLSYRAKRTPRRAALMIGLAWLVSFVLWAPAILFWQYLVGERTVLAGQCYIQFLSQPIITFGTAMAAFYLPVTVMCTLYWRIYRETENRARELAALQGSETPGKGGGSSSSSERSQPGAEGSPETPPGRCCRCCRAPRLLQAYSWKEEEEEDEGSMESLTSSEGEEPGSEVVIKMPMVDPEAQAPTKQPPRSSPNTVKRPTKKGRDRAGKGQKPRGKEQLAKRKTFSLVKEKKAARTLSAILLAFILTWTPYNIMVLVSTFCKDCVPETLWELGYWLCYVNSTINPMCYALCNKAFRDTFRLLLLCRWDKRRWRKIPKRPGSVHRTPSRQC
In short: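 CHRM1-CHO calcium-flux assay, antagonist mode. Cells were seeded 18 h, dye-loaded 1 h at 37 C and given compound for 5 min at RT, then acetylcholine was added at 50nM. FDSS fluorescence was read 3 min; 15 concentrations, three runs.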

[15] = target: Muscarinic acetylcholine receptor M1 (Homo sapiens) (UniProt P11229); assay: Cholinergic receptor muscarinic 1 (CHRM1) small molecule agonists, cell-based qHTS assay (AID 1963589); further: nearly all actives have a fitted effect of over 35% in size
In short: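 Human M1 in stable CHO line; 18 h plating, 1 h dye load 37 C; cpd added (agonist mode); Ca2+ fluorescence kinetic read, 1 s intervals; 15 conc, 3 runs.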

[16] = cAMP Responsive Elements (CRE) small molecule agonists, cell-based qHTS assay (AID 1963590)
In short: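 HEK 293T CRE-bla, 2,000 cells/well, 18 h preincubation 37 C/5% CO2; cpds (DMSO) pinned, 3 h; LiveBLAzer B/G FRET substrate, 2 h RT.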

[17] = target: Beta-2 adrenergic receptor (Homo sapiens) (UniProt P07550); assay: Adrenergic beta2 receptor (ADRB2) small molecule antagonists, cell-based qHTS assay (AID 1963592); further: series mostly up to about 92 µM; nearly all actives have a fitted effect of over 50% in size
Sequence of Beta-2 adrenergic receptor (Homo sapiens) (P07550 whole entry, looked up): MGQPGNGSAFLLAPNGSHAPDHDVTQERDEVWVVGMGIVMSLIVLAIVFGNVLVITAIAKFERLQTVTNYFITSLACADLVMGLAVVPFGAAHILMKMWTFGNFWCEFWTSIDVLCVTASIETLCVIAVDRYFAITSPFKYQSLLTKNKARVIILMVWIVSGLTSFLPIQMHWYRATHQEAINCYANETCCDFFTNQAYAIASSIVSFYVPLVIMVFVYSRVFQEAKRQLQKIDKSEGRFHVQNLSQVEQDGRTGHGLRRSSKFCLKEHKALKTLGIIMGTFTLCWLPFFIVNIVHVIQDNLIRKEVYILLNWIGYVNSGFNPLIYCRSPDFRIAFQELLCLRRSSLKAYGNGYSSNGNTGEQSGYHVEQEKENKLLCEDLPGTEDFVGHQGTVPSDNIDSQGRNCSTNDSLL
In short: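 Cells (CHO, stable ADRB2 overexpression) incubated 18-20hr at 37C; compounds added from DMSO; agonist mix (1nM isoproterenol, 100uM IBMX, 25uM Ro-20-1724) added; 0.5hr RT; d2-cAMP and anti-cAMP-cryptate added; 1hr RT; 665/615 nm read.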

[18] = target: D(2) dopamine receptor (Homo sapiens) (UniProt P14416); assay: Dopamine D2 receptor (DRD2) small molecule agonists, cell-based qHTS assay (AID 1963594); further: nearly all actives have a fitted effect of over 35% in size
Sequence of D(2) dopamine receptor (Homo sapiens) (P14416 whole entry, looked up): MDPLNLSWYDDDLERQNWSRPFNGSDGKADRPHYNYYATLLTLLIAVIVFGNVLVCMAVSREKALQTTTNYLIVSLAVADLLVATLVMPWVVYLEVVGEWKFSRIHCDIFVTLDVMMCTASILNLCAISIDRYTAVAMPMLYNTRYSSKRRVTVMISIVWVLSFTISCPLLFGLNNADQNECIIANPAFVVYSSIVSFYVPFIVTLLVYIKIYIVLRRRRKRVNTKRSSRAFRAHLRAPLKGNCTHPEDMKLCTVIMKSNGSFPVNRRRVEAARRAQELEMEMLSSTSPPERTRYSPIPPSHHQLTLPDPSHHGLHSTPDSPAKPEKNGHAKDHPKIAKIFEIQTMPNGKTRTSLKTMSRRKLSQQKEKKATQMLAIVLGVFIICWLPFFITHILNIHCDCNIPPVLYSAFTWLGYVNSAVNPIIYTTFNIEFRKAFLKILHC
In short: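 HEK293 cells stably expressing DRD2 were cultured 24 h at 37 C, then given Ro20-1724 (0.1 mM final) and compounds for 10 min at room temperature. NKH477 (200nM) was then added for 30 min. cAMP was read by HTRF.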

[19] = target: D(2) dopamine receptor (Homo sapiens) (UniProt P14416); assay: Dopamine D2 receptor (DRD2) small molecule antagonists, cell-based qHTS assay (AID 1963595; active means well fitted inhibition curve with a large enough effect in the signal ratio in the repeat runs, with a control signal flat; the % refers to the signal ratio; further: potency means the concentration at half of the fitted maximal effect)
In short: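 Antagonism was scored as restored cAMP in HEK293-DRD2 cells. These cells were stimulated with 200 nM NKH477 and 12 nM quinpirole for 30 min at room temperature, in the presence of 0.1 mM Ro20-1724.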

[20] = cAMP Responsive Elements (CRE) small molecule antagonists, cell-based qHTS assay (AID 1963591; active means well fitted inhibition curve with a large enough effect in the signal ratio in the repeat runs, not every such curve was filed as active; the % refers to the signal ratio)
In short: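 Beta-lactamase reporter read by FRET substrate (LiveBLAzer B/G) after 2 h at room temperature. CRE-bla HEK293T cells had received compound plus 0.25 uM (final) NKH477 for 3 h at 37 °C.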

Measured: Potency

CCOCOCC
not listed: [20]
inactive: all other assays above

C=COCCCC
not listed: [17]
inactive: all other assays above

NC(=O)CCCCC(N)=O
not listed: [17]
inactive: all other assays above

CCOCCOCCOCCO
not listed: [19] | [20]
inactive: all other assays above

C=C1CC/C=C(\C)CC[C@@H]2[C@@H]1CC2(C)C
not listed: [18]
inactive: all other assays above

O=C1CCCc2ccccc21
not listed: [17]
inactive: all other assays above

CC(=N\O)/C(C)=N/O
not listed: [18] | [20]
inactive: all other assays above

c1ccc(SCCSc2ccccc2)cc1
active: [2] 12100 nM
not listed: [18]
inactive: all other assays above

C#CC(C)(O)CC(C)C (stereo not drawn)
not listed: [18]
inactive: all other assays above

O=S(=O)(O)c1cccc2c(S(=O)(=O)O)cccc12
not listed: [20]
inactive: all other assays above

O=[Si]=O
not listed: [17]
inactive: all other assays above

CCC1COC(=O)O1 (stereo not drawn)
not listed: [17]
inactive: all other assays above

Cc1ccc(C(C)(C)O)cc1
not listed: [18]
inactive: all other assays above

Cc1ccc(S(=O)(=O)NC(=O)NC2CCCC2)cc1
not listed: [20]
inactive: all other assays above

O=C(CCCN1CCC(O)(c2cccc(C(F)(F)F)c2)CC1)c1ccc(F)cc1
active: [12] 365 nM | [19] 4.2 nM
not listed: [17]
inactive: all other assays above
